Hits are enriched below; roughly 22% of the tested compounds scored in any of these assays.
CYP2C19 activ: activators of human cytochrome P450 2C19; recombinant CYP2C19, luciferin-H EGE luminescence; stronger effect = higher value; 0 = fully inhibited enzyme, 1 = untreated enzyme; activation factor at 5 µM; 96,000 tested, under 10 active; AID 1025;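 active = activation factor of at least 2 at 5 µM in the primary screen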
CYP2C9 inh: inhibitors of human CYP2C9; P11712; CYP2C9 Supersomes, luciferin-H conversion, luminescence; inhibition, % at 5 µM; actives 20% (n = 96,000);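 active = blocking of liver enzyme CYP2C9 beyond about 50% at 5 µM, limit read from the data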
Target sequence (P11712 whole entry, looked up): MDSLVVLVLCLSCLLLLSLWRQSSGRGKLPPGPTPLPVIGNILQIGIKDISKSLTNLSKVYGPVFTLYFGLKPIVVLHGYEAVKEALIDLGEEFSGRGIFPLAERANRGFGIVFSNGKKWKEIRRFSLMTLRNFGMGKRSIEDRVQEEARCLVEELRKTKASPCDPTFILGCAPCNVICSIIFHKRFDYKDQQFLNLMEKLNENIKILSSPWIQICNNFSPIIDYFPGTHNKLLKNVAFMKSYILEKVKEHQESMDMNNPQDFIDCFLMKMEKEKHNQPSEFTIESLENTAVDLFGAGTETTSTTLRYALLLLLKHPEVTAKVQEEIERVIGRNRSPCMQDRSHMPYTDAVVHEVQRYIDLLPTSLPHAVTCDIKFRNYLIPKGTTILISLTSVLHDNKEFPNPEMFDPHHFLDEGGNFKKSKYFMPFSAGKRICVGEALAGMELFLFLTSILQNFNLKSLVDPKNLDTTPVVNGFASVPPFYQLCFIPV
CYP2C19 inhib: blocks human cytochrome P450 2C19; CYP2C19 Supersomes, luciferin-H EGE luminescence, 30 min; actives 21% (n = 96,000); P33261; AID 778; inhibition, % at 5 µM;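 active = CYP2C19 inhibition above a set limit at 5 µM in the primary screen, cut at about 50% in these data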
Measles CPE: protection of cells from measles virus; AID 841; Measles virus-infected cells, CPE protection, absorbance; protection (pct of control), % at 4 µM; actives 1.5% (n = 140,000); in the data active = protection mostly above about 24%, no sharp cut-off; inactive = mostly below about 26%
CYP2C9 act: increases human cytochrome P450 2C9 activity. P11712. recombinant CYP2C9, luciferin-H conversion, luminescence; stronger effect = higher value; factor 1 = untreated enzyme, 0 = blocked. activation factor at 5 µM. actives 1.4% (n = 96,000). AID 1024;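 active = activation factor of 2 or more for CYP2C9 at a 5 µM dose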
Large screens that a line does not name were inactive.

CC(C)C12CN3CC(C(C)C)(CN(C1)C3c1ccc3c(c1)OCO3)C2=O (configuration not stated)	CYP2C9 inh 75, CYP2C19 inhib 92
CC(C)(C)n1nnnc1C(c1cccs1)N(Cc1cccnc1)Cc1ccccc1Cl (configuration not stated)	CYP2C9 inh 92, CYP2C19 inhib 96
Cc1cccc(C2Nc3ccccc3C(=O)N2CCc2ccccc2)n1 (configuration not stated)	CYP2C9 inh 61, CYP2C19 inhib 61
CN(Cc1cc2ccccc2[nH]c1=O)S(=O)(=O)c1ccccc1	CYP2C19 inhib 79
Cc1ccc(N/N=C(\C#N)C(N)=S)c(C)c1	none (no result: CYP2C19 activ, CYP2C9 inh, CYP2C19 inhib, CYP2C9 act)
CCCC(=O)Nc1nnc(COC)s1	none
CCCCNc1nnc(SCC(=O)N2CCN(S(=O)(=O)c3ccc4ccccc4c3)CC2)s1	CYP2C9 inh 87, CYP2C19 inhib 79
O=C(O)CN(CCO)CCN(CC(=O)O)CC(=O)O	none (no result: CYP2C19 activ, CYP2C9 inh, CYP2C19 inhib, CYP2C9 act)
Cc1cccc(NC(=O)Cn2cccc2)c1	none
CCOc1ccccc1N1CCN(Cc2ccco2)CC1	CYP2C19 inhib 51
Cc1cccc2sc(NC(=O)C3CCN(S(=O)(=O)c4cc([N+](=O)[O-])ccc4Cl)CC3)nc12	none (no result: CYP2C19 activ, CYP2C9 inh, CYP2C19 inhib, CYP2C9 act)
COc1ccc(CNC(=O)C(C)OC(=O)c2cccn2C)cc1 (configuration not stated)	CYP2C19 inhib 78
Cc1csc(SCC(=O)Nc2nc(-c3ccccc3)cs2)n1	none
CCOc1ccc(N=C(NC#N)SCC)cc1	none (no result: CYP2C19 activ, CYP2C9 inh, CYP2C19 inhib, CYP2C9 act)
CCOC(=O)C1CCN(C(=S)Nc2cc(OC)c(OC)cc2C(=O)OC)CC1	CYP2C19 inhib 100
O=C(c1cccn2c(=O)c3ccccc3nc12)N1CCN(Cc2ccc3c(c2)OCO3)CC1	CYP2C9 inh 75
CC1=C/C(=N\OC(=O)/C=C/c2ccccc2)C(C)=CC1=O	none
Cc1ccc(N(C(=O)c2ccc3c(c2)OCO3)C2C=CS(=O)(=O)C2)cc1 (configuration not stated)	none
CCOC(=O)Nc1ccc2c(c1)N(C(=O)N(C)C)c1ccccc1CC2	CYP2C9 inh 92, CYP2C19 inhib 72
O=C(Oc1nsnc1N1CCOCC1)N1CCOCC1	none
CSc1ccc(S(=O)(=O)NCCSC(C)(C)C)cc1	CYP2C19 inhib 85.8
O=C(Nc1ccc(F)cc1)N1CCOCC1	none
O=C(Nc1cc(C(F)(F)F)ccc1N1CCOCC1)c1ccccc1	CYP2C19 inhib 64.4
C/C(=N\NC(=O)c1ccc(OC2CCCC2)cc1)c1ccc(C)s1	none
Cc1cccc(C2CC(c3ccc(F)cc3)Nc3nc(N)nn32)c1 (configuration not stated)	CYP2C19 inhib 58
CCOC(=O)c1ccccc1NC(=O)CN(c1ccccc1OC)S(C)(=O)=O	none
O=C(COC(=O)c1cccnc1)c1ccc(Cl)c(Cl)c1	CYP2C19 inhib 77
N#CCSc1ccsc1C(=O)Nc1ccc(F)cc1	CYP2C19 inhib 53.1
O=C(Cc1ccccc1)Nc1ccc(NC(=O)c2cccc(Cl)c2)cc1	none (no result: CYP2C19 activ, CYP2C9 inh, CYP2C19 inhib, CYP2C9 act)
COc1ccccc1CN1CC(C(=O)N2CCN(c3ccc(F)cc3)CC2)CC1=O (configuration not stated)	none
O=C(Cn1c(=O)oc2ccccc21)N1CCN(c2ccccc2)CC1	none
O=C(CSc1nc2ccccc2s1)NCCOc1ccccc1	none (no result: CYP2C19 activ, CYP2C9 inh, CYP2C19 inhib, CYP2C9 act)
Cc1cc2nc(N)sc2cc1C	none
N#Cc1c(N)nc(N2CCCC2)c(C#N)c1-c1ccc(Cl)cc1	none
COCCNC(=O)CSc1nc2ccccc2c(=O)n1-c1cccc(OC)c1	CYP2C9 inh 65, CYP2C19 inhib 82
COCCn1c(SCC(=O)Nc2cc(C)cc(C)c2)nnc1C(C)C	CYP2C19 inhib 61
CSc1nsc(SCC(=O)Nc2nc3ccc(C)cc3s2)n1	none (no result: CYP2C19 activ, CYP2C9 inh, CYP2C19 inhib, CYP2C9 act)
C=CCSc1[nH]c(=O)cc(C)c1C(N)=O	none
Cc1ccc(OCc2nnc(SCC(=O)c3cccs3)n2-c2ccccc2)cc1C	none
Cn1c(SCC(=O)NC(C)(C)C)nnc1-c1ccc(C(C)(C)C)cc1	CYP2C9 inh 52.7
CCN(c1cccc(C)c1)S(=O)(=O)c1cnc[nH]1	CYP2C9 inh 98, CYP2C19 inhib 97
CC(C)Nc1nc(NC(C)C)nc(N(C#N)CCOc2ccc(Cl)cc2Cl)n1	none (no result: CYP2C19 activ, CYP2C9 inh, CYP2C19 inhib, CYP2C9 act)
N#Cc1c2c(c[nH]c1=O)CCN2Cc1ccccc1	Measles CPE 43.8 (no result: CYP2C19 activ, CYP2C9 inh, CYP2C19 inhib, CYP2C9 act)
Cn1c(SCc2cnc(-c3ccccc3)s2)nnc1C1COc2ccccc2O1 (configuration not stated)	CYP2C19 inhib 90
COc1ccc(NS(=O)(=O)/C=C/c2ccccc2)cc1	none (no result: CYP2C19 activ, CYP2C9 inh, CYP2C19 inhib, CYP2C9 act)
O=C(NC1CC1)C1CCN(c2ncnc3c2sc2cccc(F)c23)CC1	CYP2C9 inh 73.3, CYP2C19 inhib 60.6
COC(=O)C1=NNCC12CC(=O)N(c1ccc(Br)cc1)C2=O (configuration not stated)	none (no result: CYP2C19 activ, CYP2C9 inh, CYP2C19 inhib, CYP2C9 act)
Cc1cc(OCC(=O)N2CCOCC2)c(C(C)C)cc1Cl	CYP2C19 inhib 80
CCOc1cc(C)c(-c2onc(C(F)(F)F)c2-c2csc(C)n2)c(O)c1	CYP2C19 inhib 76, Measles CPE 45
CCOC(=O)c1sc(NC(=O)CSc2nc3c(cc2C#N)CCCCCC3)c(C#N)c1C	CYP2C9 inh 68.2
Cc1ccc(S(=O)(=O)Nc2ccc(N3CCOCC3)cc2)cc1	CYP2C9 inh 94, CYP2C19 inhib 96
Cc1ccc2occ(/C=N/NC(N)=S)c(=O)c2c1	Measles CPE 30 (no result: CYP2C19 activ, CYP2C9 inh, CYP2C19 inhib, CYP2C9 act)
O=C(CSCC(=O)Nc1ccc2ccccc2c1)NCc1ccccc1	none
Cc1ccc(CSc2nc3c(c(N(C)C)n2)CCCC3)cc1	CYP2C9 inh 56, CYP2C19 inhib 93
COCCN1Cc2cccc(C(=O)Nc3ccc(-c4nc5ccccc5[nH]4)cc3)c2C1=O	none (no result: CYP2C19 activ, CYP2C9 inh, CYP2C19 inhib, CYP2C9 act)
CCn1c(N2CCN(C(=S)NC)CC2)nc2ccccc21	CYP2C19 inhib 65.5
CS(=O)(=O)N1CCC(C(=O)Nc2ccccc2)CC1	none
CC(=O)C1=C(C)NC(SCC(=O)c2ccc(F)cc2)=C(C#N)C1CC(C)C (configuration not stated)	none (no result: CYP2C19 activ, CYP2C9 inh, CYP2C19 inhib, CYP2C9 act)
Cc1ccccc1C(=O)Nc1ccc2c(c1)OCO2	CYP2C19 inhib 84
CCCOc1ccc(CC(CC(=O)O)(C(=O)O)C(=O)O)cc1	Measles CPE 46.2
O=C1CCCCC1C(Nc1ccc(Cl)cc1)c1ccccc1 (configuration not stated)	CYP2C9 inh 89, CYP2C19 inhib 82
Cc1ccc(S(=O)(=O)N(C)c2ccc(N)cc2)cc1	CYP2C19 inhib 94, CYP2C9 act 2.2

Screening results deposited in PubChem by several laboratories.
